For orientation: Inhibition means how much of the control response was suppressed. Lower therefore signals a response near the control.

What all share (assay type): functional
Assay [1] relates to Plasmodium falciparum. Nature of the assay: GSK_TCMDC: Inhibition of Plasmodium falciparum 3D7 in whole red blood cells, using parasite LDH activity as an index of growth. Test compounds present at 2uM.
For assay [2], the system named is Plasmodium falciparum. Nature of the assay: GSK_TCMDC: Inhibition of Plasmodium falciparum Dd2 in whole red blood cells, using parasite LDH activity as an index of growth. Test compounds present at 2uM.
The subject of the next assay is HepG2. Nature of the assay: GSK_TCMDC: Percent inhibition of human HepG2 cell line. Test compounds present at 10uM.

As for `CC1N=C(N)N=C(N)N1OCc1ccccc1.Cl` (stereo not drawn), the Inhibition is given as 94% in the assay on Plasmodium falciparum [1], 72% in the assay with Plasmodium falciparum [2] and 62% in the assay on HepG2.
On the same counts, the results for `CCc1nc2c(cnn2CC)c(NC2CCOCC2)c1CNC(=O)N1CCOCC1` are 98%, 48% and 0%.
On the same counts, the results for `CN(C)CCCNCc1ccc(-c2ccc(F)c(Cl)c2)o1.Cl` are 93%, 69% and 29%.
Take `Cc1cc(-c2cccc(CNC3CCCC3)c2)ccc1S(=O)(=O)NCCN1CCCC1.O=C(O)C(F)(F)F`: the Inhibition with Plasmodium falciparum [1] is recorded as 81%; in the assay on Plasmodium falciparum [2], 7%; in the assay with HepG2 it was 38%.
For `O=C1OC2(CN1CC1CCN(Cc3ccc(O)c(Cl)c3)CC1)c1ccccc1-c1ccccc12`, in that order: 97%, 96% and 32%.
With `O=C(NCc1ccccc1[S+]([O-])c1ccccc1CO)C(F)(F)F` (stereo not drawn), the Inhibition in the assay with Plasmodium falciparum [1] is listed as 98%; with Plasmodium falciparum [2], 2%; in the assay with HepG2, 50%.
For `COc1ccc(Cl)cc1NC(=O)Nc1cc(C)nc2ccccc12`, in that order: 100%, 99% and 10%.
For `CCCOc1ccc(C(=O)Nc2nonc2-c2ccc(OC)c(OC)c2)cc1`, in that order: 99%, 97% and 0%.
With `CCN(CC)CCN(Cc1ccc(-c2ccc(C(F)(F)F)cc2)cc1)C(=O)Cn1cc(Cc2cnn(C)c2)c(=O)nc1/C=C/c1cccc(F)c1F.O=C(O)C(O)C(O)C(=O)O`, the Inhibition with Plasmodium falciparum [1] is on record as 95%; in the assay with Plasmodium falciparum [2], 98%; in the assay on HepG2, 11%.
For `COc1cc2nc(N[C@@H](CO)c3ccccc3)nc(NCc3ccccc3)c2cc1OC`, the Inhibition in the assay on Plasmodium falciparum [1] was determined as 100%; with Plasmodium falciparum [2] it was 71%; with HepG2, 6%.
For `CCOC(=O)c1c(CN2CCCC2)n(-c2ccccc2)c2cc(Br)c(O)cc12`, in that order: 83%, 53% and 0%.
As for `CS(=O)(=O)NCCCNCc1cccc(-c2cccc(-c3nc4cc(F)ccc4[nH]3)c2)c1.O=C(O)C(F)(F)F`, the Inhibition was 100% in the assay on Plasmodium falciparum [1], 5% in the assay with Plasmodium falciparum [2] and 4% in the assay on HepG2.
On the same counts, the results for `O=C(Nc1cccc(CN2CCN(Cc3cccc(O)c3)CC2)c1)c1ccc(Cl)c(Cl)c1.O=C(O)C(F)(F)F` are 100%, 35% and 28%.
For `COc1cc(Nc2nccc(-c3c(-c4cccc(NC(=O)c5c(F)cccc5F)c4)nn4ncccc34)n2)cc(OC)c1OC`, in that order: 98%, 97% and 96%.
On to `Cl.N=C(N)NN=Cc1cc2ccccc2c2ccccc12`, for which the results for the Inhibition with Plasmodium falciparum [1], in the assay on Plasmodium falciparum [2] and in the assay on HepG2 were 100%, 63% and 25%, respectively.
For `CC(C)(C)c1nn(-c2ccccc2)c2[nH]c(=O)c(CNCc3ccc4c(c3)OCO4)cc12`, in that order: 92%, 32% and 1%.
For `COc1ccc2nccc([C@@H](O)CN3CCC(NC(=O)Cc4ccc(Br)c5ccccc45)CC3)c2c1`, in that order: 98%, 40% and 10%.
On the same counts, the results for `CN1CCN(c2nsc3ccc(-c4ccc(OCCN5CCCC5)cc4)cc23)CC1.O=C(O)C(F)(F)F` are 100%, 99% and 57%.
On to `Cc1[nH]c2ccc(O)cc2c1C1CCN(CCCCCNC(=O)/C=C/c2ccc(Cl)c(Cl)c2)CC1`, for which the Inhibition in the assay on Plasmodium falciparum [1] worked out at 100%; in the assay on Plasmodium falciparum [2] it was 1%; with HepG2, 33%.
For `CC(C)(C)CN1C(=O)C(c2ccccc2)(c2ccccc2)N=C1N.O=CO`, the figures for the Inhibition in the assay with Plasmodium falciparum [1], in the assay with Plasmodium falciparum [2] and with HepG2 were 98%, 94% and 32%, respectively.
For `CC(=O)c1ccc2c(c1)C(NC(=O)c1cccc(Cl)c1Cl)C(CO)C(C)(C)O2` (stereo not drawn), the Inhibition in the assay on Plasmodium falciparum [1] was 99%; in the assay with Plasmodium falciparum [2], 44%; in the assay with HepG2, 5%.
For `CCc1c(CCNCCCCCCNCc2ccc3c(c2CC)OCO3)ccc(OC)c1OC.Cl`, the Inhibition is reported as 100% with Plasmodium falciparum [1], 19% in the assay with Plasmodium falciparum [2] and 38% with HepG2.
Regarding `O=C(Nc1cccc(-c2ccc(-c3nc4ccccc4[nH]3)cc2)c1)c1cccnc1`, the Inhibition with Plasmodium falciparum [1] was found to be 100%; with Plasmodium falciparum [2], 1%; in the assay with HepG2, 18%.
With `Cc1cc(N2CCCC2)nc(Nc2ccc(NC(=O)c3ccc(Br)o3)cc2)n1`, the figures for the Inhibition with Plasmodium falciparum [1], with Plasmodium falciparum [2] and with HepG2 were 99%, 57% and 17%, respectively.
Regarding `COc1ccc2nccc(NCC3(O)CCN(CCc4ccc5c(c4)OCCO5)CC3)c2n1.Cl`, the Inhibition with Plasmodium falciparum [1] was 100%; with Plasmodium falciparum [2], 87%; in the assay with HepG2 it was 35%.
As to `COc1ccc(Br)cc1/C=C/C(=O)Nc1cccc(C2CCN(C)CC2)c1.O=CO`, the values for the Inhibition with Plasmodium falciparum [1], in the assay on Plasmodium falciparum [2] and in the assay on HepG2 were 95%, 37% and 44%, respectively.
On the same counts, the results for `CN1CCN(CCCNCc2cccc(-c3ccc(CNCCc4ccccc4)cc3)c2)CC1.O=C(O)C(F)(F)F` are 100%, 20% and 36%.
For `Cc1ccc(CNC(=O)c2cc3c(=O)n4ccccc4nc3n(CCCN3CCOCC3)c2=N)cc1`, in that order: 92%, 5% and 21%.
Consider `CCCCCCCN1CC[C@@H](CCC(O)c2ccnc3ccc(OC)cc23)[C@@H](CC)C1` (stereo partly drawn), for which the Inhibition in the assay with Plasmodium falciparum [1] is 97%; with Plasmodium falciparum [2], 93%; in the assay with HepG2 it was 34%.
On the same counts, the results for `CCc1ccc(NC(=O)c2ccc(CN3CCCN(Cc4cccs4)CC3)cc2)cc1.O=C(O)C(F)(F)F` are 87%, 0% and 57%.
On the same counts, the results for `Cc1cc(C)c(S(=O)(=O)N2CCCCC(c3cccc(C(F)(F)F)c3)=N2)c(C)c1` are 94%, 95% and 0%.
For `COc1cc(F)c2ncc(Cl)c([C@H](O)CN3CCC(NCc4cc5c(cn4)OCCO5)CC3)c2c1.Cl`, in that order: 100%, 49% and 10%.
Regarding `O=C(c1ccc(-c2ccc(-c3nc4cc(C(F)(F)F)ccc4[nH]3)s2)cc1)N1CCN(CCc2ccccc2)CC1`, the Inhibition is listed as 98% in the assay on Plasmodium falciparum [1], 60% in the assay with Plasmodium falciparum [2] and 23% in the assay on HepG2.
For `CCCCCCOc1ccc(C(=O)NCCC2CCN(CCCCCNC(=O)C=Cc3ccc(Cl)c(Cl)c3)CC2)cc1`, in that order: 99%, 10% and 13%.
Consider `Cc1ccc(-n2c(C)nc3c(Nc4ccc(-c5ccncc5)cc4)ncnc32)c(C)c1`, for which the figures for the Inhibition with Plasmodium falciparum [1], in the assay on Plasmodium falciparum [2] and with HepG2 were 99%, 99% and 38%, respectively.
For `COc1nc(NCC(C)C)nc(Oc2ccc(=O)n(Cc3ccccc3)n2)n1`, the Inhibition with Plasmodium falciparum [1] is 97%; in the assay with Plasmodium falciparum [2], 93%; in the assay with HepG2, 1%.
For `COC(=O)Cc1ccc(N)c2ccccc12.Cl`, in that order: 98%, 0% and 2%.
Consider `N#Cc1cccc(C(=O)Nc2cccc(-c3ccc(CN4CCC(O)CC4)cc3)c2)c1.O=C(O)C(F)(F)F`, for which the values for the Inhibition with Plasmodium falciparum [1], in the assay with Plasmodium falciparum [2] and with HepG2 were 86%, 2% and 15%, respectively.
For `O=C(Cc1c[nH]cn1)Nc1cccc(-c2cccc(-c3nc4cc(F)ccc4[nH]3)c2)c1`, in that order: 100%, 97% and 21%.
On the same counts, the results for `Cc1ccc(NC(=O)c2cccc(CN3CCCN(CC4CCCCC4)CC3)c2)cc1F.O=C(O)C(F)(F)F` are 85%, 42% and 22%.
For `Cl.O=C(Nc1ccc(Cl)c(Cl)c1)N1CCc2cc3nccc(N4CCN5CCC[C@H]5C4)c3cc21`, in that order: 100%, 75% and 2%.
Regarding `Oc1cc(Nc2ccnc3cc(-c4ccc(CN5CCCCC5)o4)ccc23)c(Cl)cc1F`, the Inhibition in the assay on Plasmodium falciparum [1] is 100%; with Plasmodium falciparum [2], 81%; with HepG2, 30%.
Regarding `Cc1noc(C)c1S(=O)(=O)N(C)Cc1ccc(-c2ccc(Cl)cc2)o1`, the Inhibition with Plasmodium falciparum [1] is given as 100%; with Plasmodium falciparum [2], 100%; in the assay with HepG2, 10%.
For the compound `Cc1cccc2nc(-c3cccc(-c4ccc(NC(=O)C(=O)c5cccn5C)cc4)c3)[nH]c12`, the values for the Inhibition in the assay on Plasmodium falciparum [1], in the assay with Plasmodium falciparum [2] and in the assay on HepG2 were 100%, 46% and 45%, respectively.
For the compound `O=C(NCc1ccc(Cl)c(Cl)c1)c1ccc(C2CCCN(Cc3ccc4[nH]cnc4c3)C2)cc1` (stereo not drawn), the Inhibition is on record as 100% in the assay with Plasmodium falciparum [1], 83% in the assay on Plasmodium falciparum [2] and 9% with HepG2.
`O=C(NCCN1Cc2ccccc2C1=O)c1ccc(Oc2ccc(C(=O)NCCN3Cc4ccccc4C3=O)cc2)cc1`: the values for the Inhibition in the assay on Plasmodium falciparum [1], with Plasmodium falciparum [2] and in the assay with HepG2 were 99%, 95% and 27%, respectively.
On the same counts, the results for `Cc1cc(NC2CCN(CC3CCCCC3)C2)nc(Nc2ccc(Cl)cc2)n1` (stereo not drawn) are 98%, 83% and 26%.
For `O=C(O)C(F)(F)F.O=[N+]([O-])c1cccc(CNCC2CCN(Cc3ccc(-c4ccccc4)cc3)CC2)c1`, in that order: 100%, 91% and 28%.
Regarding `O=C(/C=C/c1ccc(Cl)c(Cl)c1)NCCCCCN1CCCC(CNC(=O)/C=C/c2ccccc2)C1` (stereo not drawn), the Inhibition is reported as 98% with Plasmodium falciparum [1], 6% in the assay with Plasmodium falciparum [2] and 37% in the assay on HepG2.
On the same counts, the results for `CCCCNC(=O)[C@H](CC1CCCCC1)NC(=O)c1ccc(O)c(-c2ccc(OC)cc2)c1` are 89%, 12% and 0%.
On the same counts, the results for `CC(=O)Nc1ccc(CN(Cc2cccc(OC(C)(C)C)c2)Cc2ccc3c(c2)OCCO3)cc1` are 95%, 96% and 0%.
For `CCN(CC)CCCOc1ccc(Nc2nccc(-c3c(-c4cccc(NC(=O)c5c(F)cccc5F)c4)nn4ccccc34)n2)cc1F`, in that order: 100%, 99% and 86%.
With `O=C(Nc1cccc(-c2ccc(-c3nc4cc(C(F)(F)F)ccc4[nH]3)cc2)c1)c1ccoc1`, the Inhibition is 98% in the assay on Plasmodium falciparum [1], 42% in the assay on Plasmodium falciparum [2] and 76% with HepG2.
For `O=C(NCCCCN1CCN(c2cccc3ccccc23)CC1)c1ccc(NC(=O)c2ccc(Cl)cc2)cc1`, the Inhibition in the assay on Plasmodium falciparum [1] came out at 100%; in the assay with Plasmodium falciparum [2] it was 64%; with HepG2, 38%.
On the same counts, the results for `N=C(N)Nc1nc(-c2cccc(NCCCCCCCCON3C(N)=NC(N)=NC34CCCCC4)c2)cs1.O=C(O)C(F)(F)F` are 97%, 42% and 3%.
For `O=C(NCc1ccccc1)Nc1ccc(-c2ccc(-c3nc4cc(C(F)(F)F)ccc4[nH]3)cc2)cc1`, the Inhibition in the assay on Plasmodium falciparum [1] is listed as 99%; in the assay on Plasmodium falciparum [2] it was 23%; in the assay on HepG2 it was 40%.
For `O=S(=O)(Nc1cccc(CCN2CCCCC2CCN2CCCC2)c1)c1cccc2ccccc12` (stereo not drawn), in that order: 97%, 6% and 23%.
In the case of `NCc1cccc(-c2ccccc2CNC2CCN(Cc3ccccc3)CC2)c1.O=C(O)C(F)(F)F`, the Inhibition with Plasmodium falciparum [1] is reported as 94%; with Plasmodium falciparum [2] it was 4%; in the assay on HepG2, 0%.
`Cl.O=C(/C=C/c1ccccc1F)NC1CCC(CCN2CCc3ccc(-c4cccnc4)cc3CC2)CC1` (stereo not drawn): the Inhibition turned out to be 92% in the assay on Plasmodium falciparum [1], 5% in the assay with Plasmodium falciparum [2] and 34% in the assay on HepG2.
On the same counts, the results for `CN1CCN(CCCN(Cc2ccc(-c3cccc(CNCc4ccc5c(c4)OCO5)c3)cc2)C(=O)CCC2CCCC2)CC1.O=C(O)C(F)(F)F` are 92%, 85% and 24%.
Take `CCN(C(=O)c1ccc(NC(=O)c2cccs2)cc1)c1nc2c(C)cccc2s1`: the Inhibition with Plasmodium falciparum [1] stood at 89%; with Plasmodium falciparum [2] it was 85%; with HepG2, 24%.

Values taken from ChEMBL document CHEMBL1157539, “Thousands of chemical starting points for antimalarial lead identification” (Nature, 2010).
